{"source": "PubChem BioAssay AID618", "about": "(Sanford-Burnham Center for Chemical Genomics, 2007)", "note": "Hit rate of the full screen: of about 87,000 compounds, about 540 (0.62%) were called active. Where a call stands in place of a potency, no number is given. The rule behind the calls is not given here. This excerpt belongs to a sample that is enriched for actives. Potency and affinity values are given separately.", "data": [{"experiment": "MT1-MMP gene expression reporter suppression – cell-based, luciferase reporter, luminescence (AID 618);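 note: actives suppress MT1-MMP promoter-driven transcription so potencies describe inhibitors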", "settings": "MT1-MMP promoter luciferase reporter cells", "values": [{"smiles": "Fc1cccc(-c2cc3nc4c(c(N5CCN(c6cnccn6)CC5)n3n2)CCCC4)c1", "outcome": "inactive"}, {"smiles": "O=C(Nc1ccc(-c2nc3ccccc3o2)cc1)C1CCCO1", "note": "(stereo not given)", "outcome": "active"}, {"smiles": "Cc1oc2ccc(O)cc2c1C(=O)OC(C)C", "outcome": "inactive"}, {"smiles": "CCOC(=O)c1[nH]c(C)c(C(=O)OCC(=O)N2CCc3ccccc32)c1C", "outcome": "inactive"}, {"smiles": "Cc1cc(NC(=O)c2ccccc2)sc1C", "outcome": "inactive"}, {"smiles": "COc1ccc(OC)c(Nc2cc(C)nc3ccccc23)c1", "outcome": "inactive"}, {"smiles": "Cc1ccc(SCc2nc(-c3ccccn3)no2)cc1", "outcome": "inactive"}, {"smiles": "Cc1nn2cc(-c3ccc(Cl)cc3)nc2s1", "outcome": "active"}, {"smiles": "CCCCCCSC1=C(C#N)C(c2ccc(C)o2)CC(=O)N1", "note": "(stereo not given)", "outcome": "inactive"}, {"smiles": "CCOC(=O)c1sc(Nc2ccc(C)cc2C)nc1C", "outcome": "inactive"}, {"smiles": "CC(C)OC(=O)CSc1nnc(-c2cccnc2)n1Cc1ccccc1", "outcome": "inactive"}, {"smiles": "C=CCNc1ncnc2c1cnn2-c1ccc(Cl)cc1", "outcome": "inactive"}, {"smiles": "Cc1ccc(-c2cc(C(=O)N3CCCC3)no2)cc1", "outcome": "active"}, {"smiles": "O=C(O)c1cccc(NC(=O)c2cccc(S(=O)(=O)N3CCCCC3)c2)c1", "outcome": "inactive"}, {"smiles": "O=S(=O)(NCCSc1nc2ccccc2o1)c1ccccc1", "outcome": "inactive"}, {"smiles": "CNC(=O)Nc1ccccc1F", "outcome": "inactive"}, {"smiles": "O=C(C1CCCN(S(=O)(=O)c2cnc[nH]2)C1)N1CC(=O)N(CCc2ccccc2)C(=O)C1", "note": "(stereo not given)", "outcome": "inactive"}, {"smiles": "CCCC(C)NC(=O)C1CCN(S(=O)(=O)c2ccccc2)CC1", "note": "(stereo not given)", "outcome": "inactive"}, {"smiles": "Cc1ccc2nc3n(c(=O)c2c1)CCCCC3", "outcome": "inactive"}, {"smiles": "c1ccc2c(c1)CCN(c1nc3cc4c(cc3s1)OCCO4)C2", "outcome": "active"}, {"smiles": "Cc1cc(NC(=O)CSc2nc3c(sc4ccccc43)c(=O)n2CCc2ccccc2)n[nH]1", "outcome": "inactive"}, {"smiles": "CCN(CC)c1ccc2cc(C(C)=O)c(=O)oc2c1", "outcome": "inactive"}, {"smiles": "Cc1cnc(C(=O)Nc2ccc(N3CCOCC3)cc2)cn1", "outcome": "inactive"}, {"smiles": "O=C(O)CSc1nnc(-c2ccc3c(c2)OCO3)o1", "outcome": "inactive"}, {"smiles": "Cc1cc(C)nc(NS(=O)(=O)c2ccc(Br)s2)c1", "outcome": "inactive"}, {"smiles": "c1ccc(-c2nc3ccccc3o2)nc1", "outcome": "inactive"}, {"smiles": "Brc1ccc(-c2ncc(-c3ccccc3)cn2)cc1", "outcome": "inactive"}, {"smiles": "CC(=O)c1c(C)nn(C(=O)N2CCOCC2)c1C", "outcome": "inactive"}, {"smiles": "CCCCn1c(C(C)NC(=O)c2cccs2)nc2ccccc21", "note": "(stereo not given)", "outcome": "inactive"}, {"smiles": "COc1ccccc1C1/C(=C(/O)c2ccc(Cl)cc2)C(=O)C(=O)N1CCN1CCOCC1", "note": "(stereo not given)", "outcome": "inactive"}, {"smiles": "CCCCC(=O)Nc1ccc2oc(-c3ccncc3)nc2c1", "outcome": "inactive"}, {"smiles": "CC(=O)Nc1ccc(C(=O)CSc2nnnn2C(C)C)cc1", "outcome": "inactive"}, {"smiles": "Nc1ccnc(C(F)(F)F)c1C(=O)c1ccccc1", "outcome": "inactive"}, {"smiles": "Cc1cc(C(=O)NCCCN2CCN(C3CCCCC3)CC2)n(-c2ccccc2)n1", "outcome": "inactive"}, {"smiles": "O=C(O)CCCn1c(=O)[nH]c2ccccc2c1=O", "outcome": "inactive"}, {"smiles": "CN(C)CC(C(=O)c1ccccc1)c1ccccc1", "note": "(stereo not given)", "outcome": "active"}, {"smiles": "COc1ccc(C)cc1S(=O)(=O)N(C)CC(=O)Nc1ccc2c(c1)OCO2", "outcome": "inactive"}, {"smiles": "CCOC(=O)c1oc2ccccc2c1CSc1nnnn1-c1ccc(C)cc1", "outcome": "inactive"}, {"smiles": "COc1ccc(S(=O)(=O)n2nc(-c3cc(OC)c(OC)c(OC)c3)cc2N)cc1OC", "outcome": "inactive"}, {"smiles": "COc1ccc(CCN(Cc2cc3cccc(C)c3[nH]c2=O)C(=O)NC2CCCCC2)cc1OC", "outcome": "inactive"}, {"smiles": "COc1cc(C)c(-c2cc(C(=O)O)c(C)o2)cc1C(C)C", "outcome": "inactive"}, {"smiles": "CCOc1ccc(Nc2cc(C)nc(-n3nc(C)cc3C)n2)cc1", "outcome": "inactive"}, {"smiles": "CCOC(=O)c1c(C)[nH]c(C(=O)Nc2ccc3c(c2)OCO3)c1C", "outcome": "inactive"}, {"smiles": "Cc1cc(C)n(-c2nc3c(c(=O)[nH]c(=O)n3C)n2CCc2ccccc2)n1", "outcome": "inactive"}, {"smiles": "Cc1nn(C)cc1C=NCCOCc1ccccc1", "outcome": "inactive"}, {"smiles": "COc1ccc(-c2cc3nc4n(c(=O)c3s2)CCOC4)cc1", "outcome": "inactive"}, {"smiles": "COc1ccccc1Nc1nc(NCCO)c2ccccc2n1", "outcome": "inactive"}, {"smiles": "c1cc(-c2nc3ccccc3o2)nc(-c2nc3ccccc3o2)c1", "outcome": "inactive"}, {"smiles": "CC(C)n1nnnc1C(c1ccc(F)cc1)N1CCN(C2CCCC2)CC1", "note": "(stereo not given)", "outcome": "inactive"}, {"smiles": "CCOC(=O)c1c(C)[nH]c(C(=O)OCC(=O)N2CCc3ccccc32)c1C", "outcome": "inactive"}, {"smiles": "CC(=O)NC(c1ccco1)c1ccc2cccnc2c1O", "note": "(stereo not given)", "outcome": "inactive"}, {"smiles": "c1ccc(N2CCCCC2)c(NC2=NCCC2)c1", "outcome": "inactive"}, {"smiles": "CC(C)=C1SC(N2CCN(Cc3ccccc3)CC2)=NC1=O", "outcome": "inactive"}, {"smiles": "COc1cccc(CNc2ccc(F)c(Cl)c2)c1OC", "outcome": "inactive"}, {"smiles": "COc1ccc(CCNS(=O)(=O)c2ccc(N3CCCC3=O)cc2)cc1", "outcome": "inactive"}, {"smiles": "CCC1=C2CC[C@H]3C(=O)N(c4ccccc4)C(=O)[C@H]3[C@H]2[C@@]2(Cc3ccccc3)C(=O)N(CC(=O)OC)C(=O)N2C1=O", "outcome": "inactive"}, {"smiles": "O=C(CCn1c(=O)[nH]c2ccsc2c1=O)N1CCN(c2cccc(Cl)c2)CC1", "outcome": "inactive"}, {"smiles": "Cc1ccc(-c2ccccc2NC(=O)CCl)o1", "outcome": "inactive"}, {"smiles": "COc1cccc(-c2cc(C(F)(F)F)n3nc(N)nc3n2)c1", "outcome": "inactive"}, {"smiles": "O=C(COC(=O)c1cccs1)c1ccc2ccccc2c1", "outcome": "inactive"}, {"smiles": "COc1ccc(S(=O)(=O)N2CCN(c3ncnc4c(-c5ccccc5)nsc34)CC2)cc1", "outcome": "inactive"}, {"smiles": "Cc1nc(CC(=O)c2c(C)cc(O)cc2O)cs1", "outcome": "inactive"}, {"smiles": "O=C(Nc1cnc2ccccc2c1)c1ccncc1", "outcome": "inactive"}, {"smiles": "O=C(Nc1ccc(N2CCCC2=O)cc1)c1cccc(F)c1", "outcome": "inactive"}, {"smiles": "COc1ccc(-c2nc(-c3ccc(Br)cc3)no2)c(OC)c1", "outcome": "inactive"}, {"smiles": "CC(C)(C)c1cc(NCCCn2ccnc2)n2ncc(-c3ccc(Cl)cc3)c2n1", "outcome": "inactive"}, {"smiles": "COc1ccc(OCc2cccc(C(=O)Nc3cc(C)on3)c2)cc1", "outcome": "inactive"}, {"smiles": "O=C(Cn1nnc(-c2ccc(Cl)cc2)n1)NC1CCN(Cc2ccccc2)CC1", "outcome": "inactive"}, {"smiles": "CN1CCN(CCCN2c3ccccc3Sc3ccc(Cl)cc32)CC1", "outcome": "inactive"}, {"smiles": "CCCn1c(=S)[nH]c2cc(OC)c(OC)cc2c1=O", "outcome": "inactive"}, {"smiles": "CCOC(=O)c1ccc(NC(=O)N2CCc3ccccc32)cc1", "outcome": "inactive"}, {"smiles": "c1ccc(C2CC(c3ccccc3)n3ncnc3N2)cc1", "note": "(stereo not given)", "outcome": "inactive"}, {"smiles": "Cc1ccc2oc(-c3ccco3)nc2c1", "outcome": "inactive"}, {"smiles": "COCCCNC(=O)c1cccc(C(=O)NCCCOC)c1", "outcome": "inactive"}, {"smiles": "Cc1cccc(-c2c3c(=O)n(C)c(=O)n(C)c3c3c(C)cc(C)nn23)c1", "outcome": "inactive"}, {"smiles": "Cc1sc(NC(=O)c2ccccc2)c(C(=O)NC(C)C)c1C", "outcome": "inactive"}, {"smiles": "O=c1c2ccccc2cnn1-c1nc2ccccc2s1", "outcome": "active"}, {"smiles": "O=C(NCc1ccccc1)c1ccc(Oc2ccc(C(=O)NCc3ccccc3)cc2)cc1", "outcome": "inactive"}, {"smiles": "N#CC1=C(N)Oc2cc(N)ccc2C1c1ccc(F)cc1", "note": "(stereo not given)", "outcome": "inactive"}, {"smiles": "CC(C)(C)S(=O)(=O)c1ccc2nc3c(n2c1)CCCC3", "outcome": "inactive"}, {"smiles": "Nc1ccc2oc(-c3ccccn3)nc2c1", "outcome": "inactive"}, {"smiles": "CC1CCCN(S(=O)(=O)c2ccc(NC(=O)CN3CCN(C)CC3)cc2)C1", "note": "(stereo not given)", "outcome": "inactive"}, {"smiles": "CC(=O)N1c2ccccc2C(=O)OC1c1cccnc1", "note": "(stereo not given)", "outcome": "inactive"}, {"smiles": "Cc1ccc(SCc2nc(-c3ccccc3)no2)cc1", "outcome": "inactive"}, {"smiles": "O=C(/C=C\\Nc1cccc(F)c1)c1ccc2c(c1)OCO2", "outcome": "inactive"}, {"smiles": "C/C=C/COC(=O)c1[nH]c2c(c1C)C(=O)CC(c1ccco1)C2", "note": "(stereo not given)", "outcome": "active"}, {"smiles": "CN1CCN(Cc2cc(COCc3ccccc3)c3cccnc3c2O)CC1", "outcome": "inactive"}, {"smiles": "COc1ccc(C(CNC(=O)c2ccc(-n3cnnn3)cc2)N2CCOCC2)cc1", "note": "(stereo not given)", "outcome": "inactive"}, {"smiles": "COC(=O)c1ccc(OC(=O)c2ccco2)cc1", "outcome": "inactive"}, {"smiles": "O=C(O)c1ccc(C(=O)Nc2cccc(NC(=O)C3CCCO3)c2)cc1", "note": "(stereo not given)", "outcome": "inactive"}, {"smiles": "Cc1[nH]c2ccc(C(=O)O)cc2c1C", "outcome": "inactive"}, {"smiles": "CC(=NCCCn1ccnc1)C1=C(O)c2ccccc2C1=O", "outcome": "inactive"}, {"smiles": "CCNC1=C(Cl)C(=O)c2ccccc2C1=O", "outcome": "inactive"}, {"smiles": "Cc1cc(C)n(CC(O)Cn2ccc3ccccc32)n1", "note": "(stereo not given)", "outcome": "inactive"}, {"smiles": "CC(CN1CCOCC1)OC(=O)c1ccccc1Br", "note": "(stereo not given)", "outcome": "inactive"}, {"smiles": "COc1ccccc1NC(=O)NC(=O)N(C(C)C)S(C)(=O)=O", "outcome": "inactive"}, {"smiles": "O=C(CSc1nnc(Cc2ccccc2)o1)NC1CCCCC1", "outcome": "inactive"}, {"smiles": "COc1ccc(CCNC(=O)CSc2nnc(-c3ccc(F)cc3)o2)cc1OC", "outcome": "inactive"}, {"smiles": "COCCNC(=O)C(c1cccs1)N(Cc1cccs1)C(=O)Cn1nnc2ccccc21", "note": "(stereo not given)", "outcome": "inactive"}, {"smiles": "CNc1cc(C)nc(-n2nc(C)cc2C)n1", "outcome": "inactive"}, {"smiles": "CCOc1ccccc1C1CC(=O)NC2=C1C(=O)CCC2", "note": "(stereo not given)", "outcome": "inactive"}, {"smiles": "Nc1nnnn1/N=C/c1cccc(OCc2ccccc2Cl)c1", "outcome": "inactive"}, {"smiles": "COc1ccc(CCNC(=O)C2CCN(S(C)(=O)=O)CC2)cc1OC", "outcome": "inactive"}, {"smiles": "C=CCn1c(SCc2c(C)noc2C)nc2ccccc2c1=O", "outcome": "active"}, {"smiles": "O=C(Cc1ccc(F)cc1)NCCc1ccccc1", "outcome": "inactive"}, {"smiles": "O=S(=O)(N1CCOCC1)n1nnc2ccccc21", "outcome": "inactive"}, {"smiles": "CC1=CC(C)(C)N(S(=O)(=O)c2ccc(F)cc2)c2ccc(C)cc21", "outcome": "inactive"}, {"smiles": "COCC(C)Nc1ncnc2c1cnn2-c1ccc(Cl)cc1", "note": "(stereo not given)", "outcome": "inactive"}, {"smiles": "Cc1onc(-c2c(F)cccc2Cl)c1C(=O)NCCCN1CCOCC1", "outcome": "inactive"}, {"smiles": "COc1ccc(S(=O)(=O)Cc2ccc(C(=O)N3CCN(c4cccc(C)c4)C(C)C3)o2)cc1", "note": "(stereo not given)", "outcome": "active"}, {"smiles": "COc1ccc(Br)c(C(=O)Nn2c(C)nc3ccccc3c2=O)c1", "outcome": "inactive"}, {"smiles": "O=c1c2ccccc2nc2n1CCCCC2", "outcome": "inactive"}, {"smiles": "CCc1nc(OCC(=O)c2ccccc2)c(C#N)c2c1COC(C)(C)C2", "outcome": "inactive"}, {"smiles": "COc1ccc(NS(=O)(=O)c2cc(C)ccc2C)cc1", "outcome": "inactive"}, {"smiles": "COc1ccc(/C(C)=N\\n2cnnc2)cc1", "outcome": "inactive"}, {"smiles": "COc1cccc(CC2CC(=O)N(CCc3ccc4c(c3)OCO4)C2=O)c1", "note": "(stereo not given)", "outcome": "inactive"}, {"smiles": "CCn1c(=O)cc(SCC(=O)Nc2ccccc2N2CCN(C)CC2)c2ccccc21", "outcome": "inactive"}, {"smiles": "Cc1cccc(N=C2NN=C(c3ccc4c(c3)OCCO4)CS2)c1", "outcome": "inactive"}, {"smiles": "CC(C)(C)C(=O)/C(=C\\c1ccc([N+](=O)[O-])cc1)n1cncn1", "outcome": "active"}, {"smiles": "CCCCN1CC(C(=O)NCc2ccc(C)cc2)CC1=O", "note": "(stereo not given)", "outcome": "inactive"}]}]}
